From PubChem BioAssay
BAZ2B block: qHTS Assay for Inhibitors of BAZ2B; Bromodomain adjacent to zinc finger domain protein 2B (Homo sapiens), Q9UIF8; AlphaScreen BAZ2B-H3K14Ac peptide displacement; Potency, µM (top dose mostly 114 µM), hits mostly inhibitors; actives 4.4% (n = 360,000); AID 504333, 2011; further: nearly all actives have a fitted effect of over 60% in size
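Protein-peptide AlphaScreen: BAZ2B 50 nM, b-H3K14Ac 50 nM, 1x PBS pH 7.4 + 0.01% Tween-20. Preincubation 30 min RT; cpd 30 min RT (top 110 uM); beads 20 min RT, light-protected.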
JMJD2A Tudor: qHTS Assay for Inhibitors of JMJD2A-Tudor Domain | AlphaScreen JMJD2A-Tudor / H3K4me3 peptide binding | Potency, µM (highest dose often 114 µM), actives largely listed as inhibitors | actives 4.4% (n = 390,000) | AID 504339, 2011; further: nearly all actives have a fitted effect of over 50% in size
HP1b chromo inh: HTS for Inhibitors of HP1-beta Chromodomain Interactions with Methylated Histone Tails; Potency, µM (series often up to 114 µM), most hits filed as inhibitors; actives 0.56% (n = 390,000); Chromobox protein homolog 1 (Homo sapiens), P83916; AlphaScreen HP1-beta / biotin-H3K9me3 peptide binding; further: nearly all actives have a fitted effect of over 70% in size
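AlphaScreen: HP1-beta (50 nM) preformed 30 min with biotin-H3(1-18)K9me3 peptide (50 nM) in PBS pH 7.4, 0.01% Tween-20. Compound added for 30 min at RT, then streptavidin donor/nickel chelate acceptor beads (10 ug/mL) for 30 min.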
G9a block: qHTS Assay for Inhibitors of Histone Lysine Methyltransferase G9a; AID 504332, 2011; Potency, µM (top dose mostly 102 µM), most hits filed as inhibitors; Histone-lysine N-methyltransferase EHMT2 (Homo sapiens), Q96KQ7; actives 8.8% (n = 350,000); G9a H3K9 monomethylation, AlphaScreen, 2 h; further: nearly all actives have a fitted effect of over 75% in size
Target sequence (Q96KQ7 913-1193 limits assumed): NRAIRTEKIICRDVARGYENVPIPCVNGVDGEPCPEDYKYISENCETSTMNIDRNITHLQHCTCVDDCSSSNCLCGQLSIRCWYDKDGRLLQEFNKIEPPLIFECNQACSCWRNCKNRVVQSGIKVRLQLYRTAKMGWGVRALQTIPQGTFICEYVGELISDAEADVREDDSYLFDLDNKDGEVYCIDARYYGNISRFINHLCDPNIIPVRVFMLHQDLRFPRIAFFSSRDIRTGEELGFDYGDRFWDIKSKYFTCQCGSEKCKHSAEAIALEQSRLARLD
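Compounds were preincubated with 20 nM G9a for 15 min, after which biotinylated H3K9 peptide (500 nM) and SAM (20 uM) started a 2 h room-temperature reaction. Monomethylated product was quantified by antibody-based AlphaScreen chemiluminescence.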
PLK1 PBD inh: qHTS for Inhibitors of PLK1-PDB (polo-like kinase 1 - polo-box domain): Primary Screen; Serine/threonine-protein kinase PLK1 (Homo sapiens), P53350; actives 2.8% (n = 360,000); Potency, µM, hits mostly inhibitors; AID 720504, 2013; Plk1 PBD binding of FITC phosphopeptide, fluorescence polarization; further: series mostly up to about 57 µM; nearly all actives have a fitted effect of over 65% in size
VDR inhibitor: Inhibitors of the vitamin D receptor (VDR): qHTS | actives 0.93% (n = 400,000) | Vitamin D3 receptor (Homo sapiens), P11473 | Potency, µM, usual class: inhibitors | VDR-SRC2-3 peptide fluorescence polarization, 2 h
Target sequence (P11473 whole entry, looked up): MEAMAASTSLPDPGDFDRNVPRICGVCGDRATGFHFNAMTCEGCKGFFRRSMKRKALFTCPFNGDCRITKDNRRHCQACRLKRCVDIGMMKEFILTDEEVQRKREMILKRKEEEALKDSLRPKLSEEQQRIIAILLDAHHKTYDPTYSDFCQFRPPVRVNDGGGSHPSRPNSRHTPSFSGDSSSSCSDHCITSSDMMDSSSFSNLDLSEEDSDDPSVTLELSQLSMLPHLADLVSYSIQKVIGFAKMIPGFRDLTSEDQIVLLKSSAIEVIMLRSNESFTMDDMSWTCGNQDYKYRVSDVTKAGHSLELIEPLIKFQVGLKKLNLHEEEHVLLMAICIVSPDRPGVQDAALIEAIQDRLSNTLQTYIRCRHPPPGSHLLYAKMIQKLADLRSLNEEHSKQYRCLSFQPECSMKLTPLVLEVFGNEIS
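Fluorescence polarization assay of small-molecule disruption of VDR binding to coregulator peptide SRC2-3. Compounds and controls pin-transferred, then read after 2 h incubation at ambient room temperature.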
Each line names hits and unclear results; the compound was inactive in the other large screens; ! = not active in a repeat. Sampled rows, rich in hits. Any-hit rate of the full collection: about 11%. The call rests on the fitted dose curve; in most records, active means well fitted curve in the direction sought with a large enough effect; inconclusive means small, poorly fitted or top-dose-only effect, or another doubt; inactive means no such curve, though single readings can be large; an effect the other way counts as inactive or inconclusive.

CCOC(=O)CN1C(=O)C(O)=C(C(C)=O)C1c1ccc([N+](=O)[O-])cc1 (stereo not drawn)	BAZ2B block inconclusive, G9a block inconclusive
CCOc1ccc2oc(=O)cc(CN3CCN(C(=O)c4cccc(F)c4)CC3)c2c1	none (no result: PLK1 PBD inh)
CCN(CC)C(=O)CSc1nnc2nnc3cc(OC)ccc3n12	G9a block 35µM, PLK1 PBD inh 24µM
CCOc1ccc(CNC(=O)c2cnc(SC)nc2C)cc1	none (no result: PLK1 PBD inh)
O=C(Nc1ccc(Cl)c(C(F)(F)F)c1)c1nc2ccccc2nc1N1CCCCC1	none (no result: PLK1 PBD inh)
Cc1c(NC(=O)c2ncn[nH]2)cccc1-c1nc2ccccc2s1	BAZ2B block 25µM, JMJD2A Tudor inconclusive, G9a block inconclusive
COc1ccc(O)c(/C=N/NS(=O)(=O)c2ccc(C)cc2)c1	none
O=C(CSc1ncnc2nc[nH]c12)c1ccc([N+](=O)[O-])cc1	BAZ2B block 79µM (no result: G9a block)
N=C1/C(=C/c2cccn2CCOc2ccccc2)C(=O)N=C2SC=C(c3ccccc3)N12	none
CCCCCOC(=O)C(C)c1c(C)[nH]c(=S)[nH]c1=O (stereo not drawn)	G9a block 70.8µM
CCOC(=O)c1c(-c2ccccc2)oc2ccc(NS(=O)(=O)c3ccc(C(C)C)cc3)cc12	none (no result: PLK1 PBD inh)
CCc1c(C)sc(NC(=O)c2cc(-c3cc(OC)ccc3OC)on2)c1C#N	none
Cc1ccc2nc(Cl)c3cc(C(=O)NC4CCC(C)CC4)sc3c2c1 (stereo not drawn)	none (no result: PLK1 PBD inh)
O=C1CN(C(=O)COC(=O)c2ccc(N3CCCCCC3)c([N+](=O)[O-])c2)c2ccccc2N1	BAZ2B block inconclusive, JMJD2A Tudor inconclusive, HP1b chromo inh inconclusive, G9a block 40µM
CCC(=O)N1c2ccccc2CC1C(=O)NCCc1ccc(Cl)cc1 (stereo not drawn)	none (no result: PLK1 PBD inh)
O=C(Oc1ccc(N(C(=O)c2ccncc2)S(=O)(=O)c2ccc(Cl)cc2)cc1)c1ccncc1	G9a block 50µM, VDR inhibitor inconclusive
COC(=O)C(CC(=O)O)NCc1ccco1 (stereo not drawn)	BAZ2B block inconclusive, JMJD2A Tudor 20µM, PLK1 PBD inh 12µM (no result: G9a block)
OC1CN=C2CCCc3c2n(c2ccc(Cl)cc32)C1 (stereo not drawn)	G9a block inconclusive
Cc1ccc(S(=O)(=O)CCC(=O)NC2CCCC2)cc1	none
O=C(C1CC1)N1CCc2cc(S(=O)(=O)N3CCOCC3)ccc21	none
Cc1ccc2c(c1)NC(c1cccnc1)=NC(c1ccc(F)cc1)=N2	G9a block inconclusive (no result: PLK1 PBD inh)
CC(C)=Cc1c(O)nc2ccccn2c1=O	none
COc1ccc(-c2nc(SCC(=O)Nc3c(C)cc(C)cc3C)n[nH]2)cc1	none (no result: PLK1 PBD inh)
COc1ccc(CCNC(=O)c2nn(C)c3c2CS(=O)(=O)c2ccccc2-3)c(OC)c1	BAZ2B block 50µM
Cc1ccc(N=C(NO)c2nonc2N)cc1	none
CC1CN(Cc2c(O)ccc3c(=O)c(-c4ccccc4)coc23)CC(C)O1 (stereo not drawn)	none
N#Cc1ccc(CSc2nnc(-c3ccccc3)n2Cc2ccco2)cc1	none (no result: G9a block)
CC(C)COC(=O)c1ccc2c(c1O)C(=O)c1ccccc1C2=O	BAZ2B block 10µM, JMJD2A Tudor 7.9µM, HP1b chromo inh inconclusive, G9a block inconclusive
CC(=O)OC[C@H]1O[C@@H](O/N=C/[C@@H](C)[C@H](OCc2ccccc2)C(C)C)[C@H](OC(C)=O)[C@@H](OC(C)=O)[C@@H]1OC(C)=O	G9a block 50µM (no result: JMJD2A Tudor, HP1b chromo inh, PLK1 PBD inh, VDR inhibitor)
CC(C)(C)C(=O)c1cn(CC(=O)NCc2ccc3c(c2)OCO3)c2ccccc12	none
Oc1ccc2ccccc2c1CNc1ccccn1	G9a block 8.91µM, PLK1 PBD inh inconclusive
Cc1ccc(C(=O)NCC(c2ccco2)N2CCc3ccccc32)cc1C (stereo not drawn)	BAZ2B block inconclusive, JMJD2A Tudor inconclusive
CC(=O)Nc1ccc(NC(=O)c2sc3nc4n(c(=O)c3c2C)CCCCC4)cc1	none
Cc1ccc(CN2CCCn3nc(C(=O)NCc4ccc(N(C)C)cc4)cc3C2=O)cc1	BAZ2B block inconclusive, JMJD2A Tudor inconclusive, G9a block 14µM (no result: PLK1 PBD inh)
O=c1c2c3nc4ccccc4nc3n(-c3ccc4c(c3)OCCO4)c2ncn1C1CCCC1	JMJD2A Tudor 79µM (no result: BAZ2B block)
Cc1ccc(C(=S)NCS(=O)(=O)c2ccc(C)cc2)cc1	BAZ2B block inconclusive, JMJD2A Tudor inconclusive, G9a block 40µM, PLK1 PBD inh inconclusive, VDR inhibitor inconclusive
COc1ccc(C2C(=O)N(C3CCCCCC3)CC(=O)N2Cc2ccccc2)cc1 (stereo not drawn)	none (no result: PLK1 PBD inh)
CN(C)S(=O)(=O)c1cccc(-c2nn(-c3ccccc3)cc2/C=C(\C#N)c2nc3ccccc3[nH]2)c1	none
CCN(CC)c1ccc(/C=N/N2CCN(c3ccccc3OC)CC2)cc1	BAZ2B block 31.6µM, JMJD2A Tudor 31.6µM, HP1b chromo inh 14.1µM, G9a block 8.91µM
CC(=O)C1=C(O)C(=O)N(CCN2CCOCC2)C1c1ccc(N(C)C)cc1 (stereo not drawn)	JMJD2A Tudor inconclusive (no result: BAZ2B block, G9a block)
Cc1ccc(C)c(CN2C(=O)c3ccccc3S(=O)(=O)c3ccc(C(=O)N4CCc5ccccc54)cc32)c1	BAZ2B block inconclusive, G9a block inconclusive (no result: PLK1 PBD inh)
O=C(/C=C/c1ccccc1)c1ccc(NC2=NCCCS2)cc1	BAZ2B block inconclusive, JMJD2A Tudor inconclusive, G9a block inconclusive, VDR inhibitor inconclusive
CS(=O)(=O)c1ccc(Cl)c(NC(=O)CCN2C(=O)C3CC=CCC3C2=O)c1 (stereo not drawn)	none
CCC(CC)NCc1ccc2c(c1)c1ccccc1n2CC	BAZ2B block 45µM, JMJD2A Tudor 20µM, HP1b chromo inh inconclusive, PLK1 PBD inh 21µM, VDR inhibitor inconclusive
CCOC(=O)C1(Cc2cccc(F)c2)CCN(C(=O)Cn2cnnn2)CC1	none
COc1cccc(/C=N/N2CCN(c3ccncc3S(=O)(=O)N3CCCCC3)CC2)c1	BAZ2B block 39.8µM, JMJD2A Tudor inconclusive, HP1b chromo inh inconclusive, G9a block 50.1µM
COc1ccc(C(=S)N2CCCC2)cc1Br	none
Cc1c(NC(=S)NC(=O)c2sc3ccccc3c2Cl)cccc1C(=O)O	BAZ2B block 50µM, JMJD2A Tudor inconclusive, G9a block 4.5µM, VDR inhibitor inconclusive
COc1ccc(-c2n[nH]c(=S)o2)c(OC)c1	JMJD2A Tudor 79µM, G9a block inconclusive
CC1(C)CC(=O)C2=C(C1)OC(N)=C(C#N)[C@@H]2c1ccccc1[N+](=O)[O-]	PLK1 PBD inh inconclusive (no result: G9a block)
O=C(CSc1ncnc2ccccc12)Nc1ccc(N2CCOCC2)cc1	none (no result: JMJD2A Tudor, HP1b chromo inh, PLK1 PBD inh, VDR inhibitor)
Cc1nn(S(=O)(=O)c2cccc([N+](=O)[O-])c2)c(C)c1S(=O)(=O)N1CCOCC1	JMJD2A Tudor 79µM
COc1ccc(C2(O)C(=O)Nc3ccc(C)cc32)cc1OC (stereo not drawn)	none
COc1ccc(CCNC(=O)c2ccc(CNS(=O)(=O)c3cc(C)ccc3C)cc2)cc1OC	G9a block 22µM
